About 2,000 (36%) of roughly 5,500 compounds were called active. Inconclusive results (about 18%) are left out. Some of the results follow. Values without a mark were called inactive. Rule as the data show it: active = normalized growth mostly below about 0.91 (no sharp cut-off); inconclusive = no clear call, values can overlap the other calls; inactive = mostly above about 0.92.
Test: chemical genetic growth profiling, strain panel (AID 1159580);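 also: tested at 20 µM; growth read once vehicle control cultures reached saturation at 30 °C; 1 = growth at the plate median or of vehicle wells; lower values mean less growth of the strain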
Details: S. cerevisiae deletion strains, growth OD
[1] = locus YDL101C, strain DUN1, active compounds read low
[2] = locus YHR030C, strain SLT2, active compounds read low
[3] = locus YAR019C, strain CDC15, active compounds read low
[4] = locus YBL105C, strain PKC1, active compounds read low
[5] = locus YBR135W, strain CKS1, active compounds read low
[6] = locus YBR136W, strain MEC1, active compounds read low
[7] = locus YBR160W, strain CDC28, active compounds read low
[8] = locus YDL017W, strain CDC7, active compounds read low
[9] = locus YDL028C, strain MPS1, active compounds read low
[10] = locus YDL108W, strain KIN28, active compounds read low
[11] = locus YDL132W, strain cdc53, active compounds read low
[12] = locus YDL214C, strain PRR2, active compounds read low
[13] = locus YDR052C, strain DBF4, active compounds read low
[14] = locus YDR054C, strain cdc34, active compounds read low
[15] = locus YDR226W, strain ADK1, active compounds read low
[16] = locus YDR477W, strain SNF1, active compounds read low
[17] = locus YER123W, strain YCK3, active compounds read low
[18] = locus YER133W, strain GLC7, active compounds read low
[19] = locus YFL009W, strain cdc4, active compounds read low
[20] = locus YFL029C, strain CAK1, active compounds read low
[21] = locus YFR003C, strain YPI1, active compounds read low
[22] = locus YFR019W, strain FAB1, active compounds read low
[23] = locus YFR028C, strain CDC14, active compounds read low
[24] = locus YGR040W, strain KSS1, active compounds read low
[25] = locus YGR052W, strain FMP48, active compounds read low
[26] = locus YGR092W, strain DBF2, active compounds read low
[27] = locus YHR079C, strain IRE1, active compounds read low
[28] = locus YHR082C, strain KSP1, active compounds read low
[29] = locus YHR205W, strain SCH9, active compounds read low
[30] = locus YIL147C, strain SLN1, active compounds read low
[31] = locus YJL095W, strain BCK1, active compounds read low
[32] = locus YJL128C, strain PBS2, active compounds read low
[33] = locus YJL157C, strain FAR1, active compounds read low
[34] = locus YJR016C, strain ILV3, active compounds read low
[35] = locus YJR066W, strain TOR1 (second series), active compounds read low
[36] = locus YJR066W, strain TOR1, active compounds read low
[37] = locus YKL048C, strain ELM1, active compounds read low
[38] = locus YKL067W, strain YNK1, active compounds read low
[39] = locus YKL101W, strain HSL1, active compounds read low
[40] = locus YKL193C, strain SDS22, active compounds read low
[41] = locus YKL203C, strain TOR2, active compounds read low
[42] = locus YLR113W, strain HOG1, active compounds read low
[43] = locus YLR133W, strain CKI1, active compounds read low
[44] = locus YLR403W, strain SFP1, active compounds read low
[45] = locus YML070W, strain DAK1, active compounds read low
[46] = locus YMR001C, strain CDC5, active compounds read low
[47] = locus YMR205C, strain PFK2 (second series), active compounds read low
[48] = locus YMR277W, strain FCP1, active compounds read low
[49] = locus YNL006W, strain LST8, active compounds read low
[50] = locus YNL020C, strain ARK1, active compounds read low
[51] = locus YNL161W, strain CBK1, active compounds read low
[52] = locus YNL183C, strain NPR1, active compounds read low
[53] = locus YNL207W, strain RIO2, active compounds read low
[54] = locus YNL222W, strain SSU72, active compounds read low
[55] = locus YNL307C, strain MCK1 (second series), active compounds read low
[56] = locus YOL078W, strain AVO1, active compounds read low
[57] = locus YOL136C, strain PFK27, active compounds read low
[58] = locus YOR061W, strain CKA2, active compounds read low
[59] = locus YOR119C, strain RIO1, active compounds read low
[60] = locus YOR231W, strain MKK1, active compounds read low
[61] = locus YOR329C, strain SCD5, active compounds read low
[62] = locus YPL031C, strain PHO85, active compounds read low
[63] = locus YPL153C, strain RAD53, active compounds read low
[64] = locus YPL204W, strain HRR25, active compounds read low
[65] = locus YPL209C, strain IPL1, active compounds read low
[66] = locus YPL256C, strain CLN2, active compounds read low
[67] = locus YPR025C, strain CCL1, active compounds read low
[68] = locus YPR106W, strain ISR1, active compounds read low
[69] = locus YPR111W, strain DBF20, active compounds read low
[70] = strain NNK1, active compounds read low
[71] = strain TSCII, active compounds read low

Cc1c(Cl)cccc1NC(=S)Nc1ccc(Cl)cc1C(=O)c1ccccc1
normalized growth (locus YAL013W, strain DEP1, active compounds read low): 0.999 | normalized growth (locus YBR229C, strain ROT2, active compounds read low): 0.991 | normalized growth (locus YCL061C, strain MRC1, active compounds read low): 0.985 | normalized growth [1]: 0.993 | normalized growth (locus YDR150W, strain NUM1, active compounds read low): 0.987 | normalized growth (locus YEL061C, strain CIN8, active compounds read low): 1 | normalized growth (locus YGR078C, strain PAC10, active compounds read low): 0.968 | normalized growth [2]: 0.894 | normalized growth (locus YHR087W, strain rtc3, active compounds read low): 0.99 | normalized growth (locus YJR043C, strain POL32, active compounds read low): 0.989 | normalized growth (locus YJR075W, strain HOC1, active compounds read low): 0.971 | normalized growth (locus YLR039C, strain RIC1, active compounds read low): 0.907 | normalized growth (locus YLR058C, strain SHM2 (second series), active compounds read low): 1.01 | normalized growth (locus YLR085C, strain ARP6, active compounds read low): 0.969 | normalized growth (locus YLR262C, strain YPT6, active compounds read low): 0.946 | normalized growth (locus YML094W, strain GIM5, active compounds read low): 0.98 | normalized growth (locus YMR219W, strain ESC1, active compounds read low): 0.991 | normalized growth (locus YMR263W, strain SAP30, active compounds read low): 0.993 | normalized growth (locus YMR307W, strain GAS1, active compounds read low): 0.924 | normalized growth (locus YNL153C, strain GIM3, active compounds read low): 0.984 | normalized growth (locus YNL298W, strain CLA4 (second series), active compounds read low): 0.987 | normalized growth (locus YNL322C, strain KRE1, active compounds read low): 0.986 | normalized growth (locus YNR030W, strain Alg12, active compounds read low): 0.969 | normalized growth (locus YPL055C, strain LGE1, active compounds read low): 0.98 | normalized growth (locus YPL241C, strain CIN2, active compounds read low): 0.969 | normalized growth (locus YPR135W, strain CTF4, active compounds read low): 0.956

N#CCC(=O)NNC(=S)Nc1ccc(Cl)c(Cl)c1
normalized growth [3]: 0.991 | normalized growth [4]: 0.985 | normalized growth [5]: 0.981 | normalized growth [6]: 0.983 | normalized growth [7]: 0.991 | normalized growth [8]: 0.987 | normalized growth [9]: 0.986 | normalized growth [1]: 0.981 | normalized growth [10]: 0.98 | normalized growth [11]: 0.974 | normalized growth [12]: 0.938 | normalized growth [13]: 0.988 | normalized growth [14]: 0.98 | normalized growth [15]: 0.982 | normalized growth [16]: 0.929 | normalized growth [17]: 0.895 | normalized growth [18]: 0.92 | normalized growth [19]: 0.98 | normalized growth [20]: 0.989 | normalized growth [21]: 0.979 | normalized growth [22]: 0.969 | normalized growth [23]: 0.979 | normalized growth [24]: 0.93 | normalized growth [25]: 0.955 | normalized growth [26]: 0.965 | normalized growth [2]: 0.931 | normalized growth [27]: 0.965 | normalized growth [28]: 1.04 | normalized growth [29]: 0.96 | normalized growth [30]: 0.986 | normalized growth [31]: 0.932 | normalized growth [32]: 0.943 | normalized growth [33]: 0.931 | normalized growth [34]: 0.978 | normalized growth [35]: 0.913 | normalized growth [36]: 1.07 | normalized growth [37]: 0.97 | normalized growth [38]: 0.936 | normalized growth [39]: 0.942 | normalized growth [40]: 0.975 | normalized growth [41]: 1.01 | normalized growth [42]: 0.881 | normalized growth [43]: 0.96 | normalized growth [44]: 0.963 | normalized growth [45]: 0.93 | normalized growth [46]: 0.979 | normalized growth [47]: 0.942 | normalized growth [48]: 0.982 | normalized growth [49]: 0.984 | normalized growth [50]: 0.964 | normalized growth [51]: 0.981 | normalized growth [52]: 1.04 | normalized growth [53]: 0.978 | normalized growth [54]: 0.984 | normalized growth [55]: 0.962 | normalized growth [56]: 0.975 | normalized growth [57]: 0.95 | normalized growth [58]: 0.95 | normalized growth [59]: 0.988 | normalized growth [60]: 0.975 | normalized growth [61]: 0.985 | normalized growth [62]: 0.916 | normalized growth [63]: 0.916 | normalized growth [64]: 0.917 | normalized growth [65]: 0.987 | normalized growth [66]: 0.956 | normalized growth [67]: 0.988 | normalized growth [68]: 0.975 | normalized growth [69]: 0.976 | normalized growth [70]: 0.988 | normalized growth [71]: 0.983

CCOC(=O)/C(=N/Nc1c(Cl)cccc1Cl)c1csc(N)n1
normalized growth [3]: 0.968 | normalized growth [4]: 0.982 | normalized growth [5]: 0.973 | normalized growth [6]: 0.972 | normalized growth [7]: 0.984 | normalized growth [8]: 0.98 | normalized growth [9]: 0.975 | normalized growth [1]: 0.986 | normalized growth [10]: 0.97 | normalized growth [11]: 0.971 | normalized growth [12]: 0.89 | normalized growth [13]: 0.973 | normalized growth [14]: 0.996 | normalized growth [15]: 0.973 | normalized growth [16]: 0.864 | normalized growth [17]: 0.906 | normalized growth [18]: 0.868 | normalized growth [19]: 0.959 | normalized growth [20]: 0.966 | normalized growth [21]: 0.97 | normalized growth [22]: 0.971 | normalized growth [23]: 0.968 | normalized growth [24]: 0.884 | normalized growth [25]: 0.933 | normalized growth [26]: 0.834 | normalized growth [2]: 0.69 (active) | normalized growth [27]: 0.837 | normalized growth [28]: 0.973 | normalized growth [29]: 0.994 | normalized growth [30]: 0.968 | normalized growth [31]: 0.873 | normalized growth [32]: 0.995 | normalized growth [33]: 0.864 | normalized growth [34]: 0.976 | normalized growth [35]: 0.868 | normalized growth [36]: 0.906 | normalized growth [37]: 0.986 | normalized growth [38]: 0.892 | normalized growth [39]: 0.918 | normalized growth [40]: 0.976 | normalized growth [41]: 0.921 | normalized growth [42]: 0.801 (active) | normalized growth [43]: 0.913 | normalized growth [44]: 0.864 | normalized growth [45]: 0.889 | normalized growth [46]: 0.976 | normalized growth [47]: 0.925 | normalized growth [48]: 0.975 | normalized growth [49]: 0.968 | normalized growth [50]: 0.904 | normalized growth [51]: 0.969 | normalized growth [52]: 0.91 | normalized growth [53]: 0.947 | normalized growth [54]: 0.969 | normalized growth [55]: 0.898 | normalized growth [56]: 0.978 | normalized growth [57]: 0.893 | normalized growth [58]: 0.906 | normalized growth [59]: 0.975 | normalized growth [60]: 0.864 | normalized growth [61]: 0.975 | normalized growth [62]: 0.852 | normalized growth [63]: 0.858 | normalized growth [64]: 0.805 | normalized growth [65]: 0.973 | normalized growth [66]: 0.859 (active) | normalized growth [67]: 0.976 | normalized growth [68]: 0.966 | normalized growth [69]: 0.947 | normalized growth [70]: 0.97 | normalized growth [71]: 0.963

— PubChem BioAssay AID1159580 (chemical genetic matrix, 2015)
